In the library only some 4.7% were active in any assay of this set; here they are far more common.
D1 antagonist = human D1 dopamine receptor antagonism; HEK293 TREx D1 cells, calcium flux, dopamine EC80; hits give low values; 3.2% of 360,000 active; AID 504652; activity change, negative = inhibition, % at 10 µM; in the data active = activity change below about -30%; note: % is set by controls: 0 for no effect and ±100 for the full control effect
Target sequence (P21728 whole entry, looked up): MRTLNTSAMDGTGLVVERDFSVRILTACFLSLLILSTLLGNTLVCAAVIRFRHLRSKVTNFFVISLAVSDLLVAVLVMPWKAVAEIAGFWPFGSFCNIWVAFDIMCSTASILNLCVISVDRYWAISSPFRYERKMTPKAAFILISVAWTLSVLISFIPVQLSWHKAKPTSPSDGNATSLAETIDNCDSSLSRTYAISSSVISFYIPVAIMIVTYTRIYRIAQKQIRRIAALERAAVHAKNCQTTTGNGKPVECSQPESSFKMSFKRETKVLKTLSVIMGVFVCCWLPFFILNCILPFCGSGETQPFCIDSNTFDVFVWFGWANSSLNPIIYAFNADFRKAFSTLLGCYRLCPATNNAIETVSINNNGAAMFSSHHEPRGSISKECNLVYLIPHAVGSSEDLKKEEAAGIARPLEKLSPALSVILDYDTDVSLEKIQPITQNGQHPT
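Cells carrying a force-coupled, tetracycline-inducible human D1 receptor report calcium flux. Each well gets a 10 s baseline, compound with 180 s monitoring, then an EC80 dopamine stimulus with a second 180 s kinetic read.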
D1 agonist = human D1 receptor agonism. activation, % at 2 µM. P21728. 1% of 360,000 active. HEK293 T-REx D1 cells, calcium flux, agonist mode. AID 504660; note: 0% is about no effect
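Inducible HEK293 T-REx D1 cells, force-coupled to calcium signalling, were plated at 4000 cells/well with tetracycline and held overnight at 30 C. After no-wash calcium dye loading, compound-evoked calcium rise over 180 s flagged agonists.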
TRHR ag = TRH receptor (human) agonism. TRHR cells, calcium flux fluo-8, FDSS agonist mode. activation, % at 2 µM. 0.18% of 360,000 active; note: 0% is about no effect
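Agonist-mode FDSS calcium read (Ex 480/Em 530, 1 s cycles) in 1536-well TRHR cells with fluo-8 dye, after 10-cycle baseline and 23 nL compound addition; TRH at EC20 (10 nM final) added afterwards for the enhancer phase.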
D1 potentiator = human D1 dopamine receptor positive modulation; P21728; HEK293 TREx D1 cells, calcium flux, dopamine EC20 potentiation; potentiation, % at 10 µM; 0.036% of 360,000 active; in the data active = potentiation above about 30%; note: 0% is about no effect
TRHR PAM = TRH receptor (human) allosteric enhancement. P34981. TRHR cells, fluo-8 calcium fluorescence, EC20 TRH enhancement. enhancement, % at 2 µM. 0.66% of 360,000 active. AID 493056; in the data active = enhancement above about 30%; note: 0% is about no effect
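TRHR-expressing cells loaded with fluo-8 calcium dye were read kinetically (ex 480/em 530) during compound addition, then stimulated with an EC20 of TRH (10 nM final). Enhancement of the Gq-mediated intracellular calcium response was scored.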
* = called active by the depositor; nt = no result given; ! = repeats disagree. Cut-off read from the data, not from the text of the source, unless noted: active = activation above about 30%; inactive = the rest.

SMILES | D1 antagonist | D1 agonist | TRHR ag | D1 potentiator | TRHR PAM
CC(=O)Nc1ccc(NC(C)=O)s1 | -34* | 2 | 0 | -5 | 1
Cc1onc(-c2ccccc2)c1C(=O)OCC(=O)Nc1ccc(OC(F)(F)F)cc1 | -21 | 13 | 3 | -3 | 0
N#Cc1ccc(NC(=O)Nc2cccc(C#N)c2)cc1 | -63* | 32* | 3 | -13 | 4
O=C(CCS(=O)(=O)c1cc2c3c(c1)CCN3C(=O)CC2)Nc1cccc(Br)c1 | 18 | 3 | 0 | 1 | 1
CC(=O)Nc1ccc(/C=C(\C#N)C(=O)NCc2ccccc2)cc1 | -7 | 0 | 0 | -2 | -1
COc1cc(CNC(C)c2ccccc2)cc(Cl)c1OCC(=O)Nc1ccccc1 (centres undefined) | nt | 64* | 3 | -11 | -1
CC1(C)Cc2nc3sc4c(N(CCO)CCO)nnnc4c3cc2CO1 | -4 | 8 | 0 | -9 | 30*
O=C(NCCc1ccccc1)C(=O)Nc1nccs1 | -2 | 33* | 1 | -6 | -2
Cc1ccc(Cn2c(CN3CCC(C(=O)NCc4ccccc4C)CC3)cc3ccccc32)cc1 | 4 | 1 | 0 | 0 | -1
S=C(Nc1cccc(Cl)c1)NC1CC2CCCC(C1)N2C1CCCC1 (centres undefined) | -10 | 10 | 2 | -11 | -1
CC1(C(=O)CSc2ncn[nH]2)CCC(=O)O1 (centres undefined) | -43* | 2 | 0 | 22 | 1
CCCCN(C)CCCNC(=O)C1CCN(c2nc3ccc(CC)cc3s2)CC1 | -53* | 84* | 3 | 3 | -1
Cc1ccc(Cc2cnc(NC(=O)c3ccco3)s2)cc1 | nt | 2 | 2 | -2 | 11
O=C(Nc1nc2c(F)cc(F)cc2s1)C1CCN(C(=O)c2ccc(F)cc2)CC1 | 0 | 6 | 0 | -5 | -5
CCN1C(c2ccc(F)cc2)=CS/C1=C(\C#N)c1nnc2n1-c1ccccc1SC2 | -35* | 0 | -1 | -10 | -4
Cc1cccc(N2C(=O)c3cccc4c(N(C)CCO)ccc(c34)C2=O)c1 | -3 | 200* | -1 | 0 | -4
CS(=O)(=O)c1ccccc1-c1nnc(NC(=O)c2ccco2)o1 | -3 | 3 | 0 | 1 | 14
CCOc1ccccc1/C=C/C(=O)c1ccc(Cl)cc1 | -32* | 8 | 0 | -6 | 0
Cc1ccc(C)c(NC(=O)CN(C)S(=O)(=O)c2cccc3cccnc23)c1 | 8 | 4 | 0 | 0 | 32*!
CCOc1cc(/C=N/NC(=O)CSc2nncn2C)ccc1OCC(N)=O | 17 | 5 | 0 | 5 | 2
Fc1ccccc1C(NCCc1ccc(Cl)cc1)c1nnc(-c2ccccc2)o1 (centres undefined) | -9 | 13 | 3 | 0 | -3
COc1ccccc1CNC(=O)Cn1ncc2c(C)n(Cc3ccccc3Cl)c(C)c2c1=O | -4 | 2 | -1 | -2 | 1
O=C(c1cccc(Cl)c1)n1nc(-c2cccnc2)nc1NCc1ccccc1 | 2 | -2 | 0 | -1 | 4
CCSc1nnc(NC(=O)c2c(-c3ccccc3Cl)noc2C)s1 | -6 | 1 | 0 | -2 | -9
O=c1cc(-c2ccccc2)nc2nc(SCc3ccccc3)[nH]n12 | -32* | 1 | 0 | -7 | 1
SMILES | D1 antagonist | D1 agonist | TRHR ag | D1 potentiator | TRHR PAM
Cc1cc(C)n(CCN(C)C(=O)c2cc(COc3c(F)cccc3F)on2)n1 | -50* | -1 | -2 | -1 | 9
CC(C)c1ccc2oc(-c3cccc(NC(=O)c4ccc5c(c4)OCCO5)c3)nc2c1 | 0 | 16 | 1 | 2 | 4
O=C(OC1CCOC1=O)c1cccc(S(=O)(=O)Nc2cccc(Cl)c2)c1 (centres undefined) | -32* | 11 | 0 | -4 | 0
CCOc1ccc(-c2csc(NC(=O)C3CCCO3)n2)cc1 (centres undefined) | -54* | 2 | 0 | -2 | -5
Cc1cccc(OCC(=O)N(Cc2cccc(Cl)c2)Cc2ccco2)c1C | -17 | 31* | 4 | -1 | -8
O=C(CNC(=O)c1cccs1)N/N=C/c1cccc(Cl)c1 | 18 | 1 | -1 | -7 | 7
COc1ccc(OC)c(Nc2cc(C(=O)NCc3ccccc3)c3ccccc3n2)c1 | -80* | 0 | -1 | 2 | 7
CC1CCN(c2nc3ccc(C(=O)NCc4ccccc4Cl)cc3s2)CC1 | 1 | 5 | 1 | 0 | -5
O=C(CNS(=O)(=O)c1ccccc1)NCC(=O)OCc1ccc(Br)cc1 | -2 | 2 | 0 | 5 | -3
CCN1C(=O)C(Cc2nc3ccccc3c(=O)n2-c2ccc(OC)cc2)c2ccccc21 (centres undefined) | 8 | -1 | 1 | -2 | -2
Cc1c(C(=O)Nc2ccc(S(=O)(=O)N(C)C3CCN(C)CC3)cc2)oc2ccccc12 | -30 | 32* | 1 | -6 | -2
COc1cccc(Cn2nnc3c(=O)[nH]c(C4CCN(C(=O)c5ccccc5Cl)CC4)nc32)c1 | -3 | -3 | 0 | -1 | -7
O=C(NC1CCCCC1)c1cccc(OCc2ccccc2)c1 | -27 | 37* | 0 | -2 | -3
COC(=O)c1sccc1S(=O)(=O)NC(C)c1cnn(-c2ccc(OC)cc2)c1C (centres undefined) | -50* | 3 | 0 | 1 | -1
O=C(O)c1cc(-c2ccc(C(F)(F)F)cc2)nc2n[nH]c(-c3ccccc3)c12 | -3 | 20 | 0 | -3 | 7
CCOc1ccc(NC(=O)COc2ccc(C(=O)NCC3CCCO3)cc2OC)cc1 (centres undefined) | -37* | 2 | 1 | 12 | 4
CCOC(=O)c1c(-c2ccc3ccccc3c2)csc1NC(=O)CCCC(=O)O | -56* | 18 | 1 | -7 | 2
CCOC(=O)/C(=C/c1ccc(N2CCC(c3ccccc3)=N2)cc1)C(C)=O | -23 | 105* | 46* | -6 | -1
COC(=O)c1ccc(NC(=O)CSc2nc3cc4ccccc4cc3[nH]2)cc1 | -1 | 3 | 1 | -3 | -4
O=C(O)CCCC(=O)Nc1cccc2cccnc12 | -95* | 0 | 1 | -8 | 7
COc1cn(CC(=O)Nc2ccccc2)c(CN2CCCCC2)cc1=O | -27 | 0 | 0 | -3 | 3
Fc1ccc(-n2c(=S)[nH]c3cccnc32)cc1 | -33* | -2 | 0 | -6 | 6
O=C(O)CCC(=O)N1CCN(c2nc(-c3ccccc3)c3cc(Br)ccc3n2)CC1 | 10 | 0 | 0 | -1 | 6
O=C(c1ccc(OC2CCN(CCc3ccccc3)CC2)cc1)N1CCC[C@H]1CO | -79* | 0 | 1 | -5 | 5
COc1ccc(C(=O)c2oc3ccccc3c2NC(=O)c2nc(SC)ncc2Cl)cc1Cl | 7 | 3 | 0 | -1 | -4

Screening data (PubChem BioAssay)
